Source: PubChem BioAssay
The list is not random: actives were taken first. Their share in the collection is about 9.4%.
ELG1 repair inh = inhibitors of ELG1-dependent DNA repair in HEK293T cells; Potency, µM (highest dose often 46.1 µM), hits mostly inhibitors; hit rate 2.3% among 330,000; HEK293T ELG1-luciferase reporter, luminescence, 16 h; DNA damage induced by 5-fluorouridine; also: nearly all actives have a fitted effect of over 55% in size
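Reporter activity after DNA damage by 5-fluorouridine is monitored. Compound-treated cells incubate 16 hr at 37 °C, then ONE-Glo is added for 30 min before luminescence reading.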
Rab9 promoter act = Rab9 promoter activation; Huh7 Rab9 promoter-luciferase reporter, luminescence, 24 h; hit rate 2.8% among 320,000; Potency, µM (titrated, usually from 9.22 µM), most hits filed as activators; also: nearly all actives have a fitted effect of over 60% in size
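Steps: seed 1500 Huh7 Rab9-luc cells per well, rest 2 h at 37 °C; add compound in DMSO; incubate 24 h; add luciferase reagent, 10 min ambient; read luminescence.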
ELG1 genotoxic = induces genotoxicity in HEK293T cells with luciferase-tagged ELG1; hit rate 1.3% among 330,000; HEK293T ELG1-luciferase reporter, luminescence, 16 h; Potency, µM (top dose mostly 46 µM), most hits filed as activators; also: nearly all actives have a fitted effect of over 60% in size
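HEK293T cells expressing luciferase-tagged ELG1 were exposed to compound or DMSO vehicle for 16 hr at 37 °C and 5% CO2. Luciferase activity was then measured with ONE-Glo after 30 min at room temperature.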
SMN2 splice enh = increases expression of the SMN2 splice variant; HEK293 SMN2-luciferase splicing reporter, luminescence, 30-36 h; Potency, µM (highest dose often 46.1 µM), most hits filed as activators; hit rate 2.8% among 210,000; also: nearly all actives have a fitted effect of over 55% in size
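HEK293 cells carry an SMN2 minigene-luciferase reporter in which exon 7 inclusion puts luciferase in frame. Cells were seeded at 2000 cells/well, attached for 10-12 hours, then exposed to compounds for 30-36 hours at 37C before ONE-Glo luminescence.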
FLuc modulator = inhibits or activates purified firefly luciferase, miR-21 counter-screen. P08659. purified FLuc, Km substrates, luminescence inhibition. Potency, µM (series often up to 57.5 µM), hits mostly inhibitors. hit rate 6.9% among 360,000. AID 588342; also: nearly all actives have a fitted effect of over 55% in size
Target sequence (P08659 whole entry, looked up): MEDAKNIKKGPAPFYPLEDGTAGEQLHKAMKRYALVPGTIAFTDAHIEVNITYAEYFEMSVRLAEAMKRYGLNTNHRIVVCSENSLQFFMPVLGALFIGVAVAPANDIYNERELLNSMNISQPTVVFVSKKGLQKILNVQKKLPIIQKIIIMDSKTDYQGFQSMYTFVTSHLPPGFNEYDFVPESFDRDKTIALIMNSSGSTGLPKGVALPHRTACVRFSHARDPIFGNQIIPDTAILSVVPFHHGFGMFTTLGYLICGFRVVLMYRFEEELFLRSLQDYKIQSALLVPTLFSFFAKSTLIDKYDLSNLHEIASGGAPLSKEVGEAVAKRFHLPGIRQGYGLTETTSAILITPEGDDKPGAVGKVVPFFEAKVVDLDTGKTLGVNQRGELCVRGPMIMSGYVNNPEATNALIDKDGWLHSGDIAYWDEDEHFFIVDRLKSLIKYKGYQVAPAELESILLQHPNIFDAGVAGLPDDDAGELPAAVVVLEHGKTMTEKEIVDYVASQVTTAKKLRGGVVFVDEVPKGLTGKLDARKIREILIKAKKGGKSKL
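Purified P. pyralis luciferase, 10 nM final, with Km-level 10 uM D-luciferin and 10 uM ATP in 50 mM Tris acetate pH 7.5, 10 mM Mg acetate, 0.01% Tween-20, 0.05% BSA; 6-point qHTS titration about 60 µM downward; luminescence read.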
NPC1 prom act = activates the NPC1 promoter; Huh7 NPC1 promoter luciferase reporter, 24 h; Potency, µM (titrated, usually from 9.22 µM), actives largely listed as activators; hit rate 2.4% among 320,000; also: nearly all actives have a fitted effect of over 60% in size
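Luminescence read-out of NPC1 promoter-driven luciferase in stably transfected Huh7 cells; compounds delivered in DMSO and left 24 h at 37C, 5% CO2, qHTS titration format.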
Each line names hits and unclear results; the compound was inactive in the other large screens. Calls follow the shape of the dose curve; as a rule, active = well fitted curve in the direction sought with a large enough effect; inconclusive = small, poorly fitted or top-dose-only effect, or another doubt; inactive = no such curve, though single readings can be large; an effect the other way counts as inactive or inconclusive.

N#Cc1c(N2CCCC2)nsc1-c1ccccc1	ELG1 repair inh inconclusive, Rab9 promoter act inconclusive, ELG1 genotoxic inconclusive, FLuc modulator 15µM, NPC1 prom act inconclusive (no result: SMN2 splice enh)
CCOn1c(=O)c(-c2cc3ccccc3o2)[n+]([O-])c2ccccc21	ELG1 repair inh inconclusive, Rab9 promoter act 2.8µM, ELG1 genotoxic inconclusive, SMN2 splice enh 16µM, FLuc modulator inconclusive, NPC1 prom act 3.5µM
Oc1ccc(Cl)cc1-c1cc(-c2ccco2)[nH]n1	ELG1 repair inh inconclusive, FLuc modulator 19µM
CCc1nc(Nc2ccc(F)c(Cl)c2)c2c3c(sc2n1)CCCC3	none (no result: ELG1 repair inh, Rab9 promoter act, ELG1 genotoxic, NPC1 prom act)
Cc1sc2c(c1C)c(=O)n(-c1cccc(C(F)(F)F)c1)c(=O)n2Cc1ccccc1C#N	none (no result: ELG1 repair inh, Rab9 promoter act, ELG1 genotoxic, NPC1 prom act)
Cc1cccc(N2CCN(C(=O)C3CCC(CNS(=O)(=O)c4ccc(Br)s4)CC3)CC2)c1C (centres undefined)	none (no result: ELG1 repair inh, Rab9 promoter act, ELG1 genotoxic, NPC1 prom act)
CC(CC(=O)Nc1ccc2c(c1)OCO2)c1ccccc1 (centres undefined)	ELG1 repair inh inconclusive, Rab9 promoter act inconclusive, FLuc modulator inconclusive (no result: SMN2 splice enh)
CCOC(=O)c1c(NC(=O)c2ccccc2C(=O)O)sc2c1CCCC2	none (no result: SMN2 splice enh)
CC(C)Oc1ccc(CNS(=O)(=O)c2ccc3c(c2)C(C)(C)C(=O)N3C)cc1	none (no result: ELG1 repair inh, Rab9 promoter act, ELG1 genotoxic, SMN2 splice enh, NPC1 prom act)
COc1ccc(C(=O)Nc2nc3c(s2)CCc2cc(OC)ccc2-3)cc1	FLuc modulator 7.57µM (no result: ELG1 repair inh, Rab9 promoter act, ELG1 genotoxic, NPC1 prom act)
COC(=O)c1cc(NC(=O)c2cccc(F)c2)cc(C(=O)OC)c1	ELG1 repair inh inconclusive, FLuc modulator inconclusive
COCCOC(=O)c1c(C)oc2c1cc(NS(=O)(=O)c1ccc(Cl)c(C)c1)c1ccccc12	FLuc modulator inconclusive (no result: ELG1 repair inh, Rab9 promoter act, ELG1 genotoxic, NPC1 prom act)
CCn1cc(C2=NC(CC(C)C)CO2)c2ccccc21 (centres undefined)	FLuc modulator inconclusive (no result: SMN2 splice enh)
COc1ccc(N/C=C(\C#N)c2nc3ccccc3n2C)c(OC)c1	ELG1 repair inh 26µM, FLuc modulator 2.7µM
Cc1nc2cncnc2n(-c2ccccc2)c1=O	none (no result: ELG1 repair inh, Rab9 promoter act, ELG1 genotoxic, FLuc modulator, NPC1 prom act)
O=C(COC(=O)c1cccc(NC(=O)c2ccc(Br)cc2)c1)c1ccc(Cl)cc1	SMN2 splice enh inconclusive, FLuc modulator 2.7µM (no result: ELG1 repair inh, Rab9 promoter act, ELG1 genotoxic, NPC1 prom act)
CCc1nn2c(=O)cc(COC(=O)c3ccccc3)nc2s1	FLuc modulator 16.9µM (no result: ELG1 repair inh, Rab9 promoter act, ELG1 genotoxic, SMN2 splice enh, NPC1 prom act)
O=c1cc(CSc2nnc(Nc3ccccc3)s2)nc2sccn12	ELG1 repair inh inconclusive, SMN2 splice enh inconclusive
Oc1c(-c2cc(-c3ccco3)[nH]n2)ccc2ccccc12	ELG1 repair inh inconclusive, Rab9 promoter act 3.2µM, ELG1 genotoxic inconclusive, SMN2 splice enh 14µM, FLuc modulator inconclusive, NPC1 prom act 3.2µM
COc1cc(C(=O)NCCOc2ccccc2C)c(Br)c(OC)c1OC	none
COc1ccccc1-c1ccc(SCc2cccc(F)c2)nn1	ELG1 repair inh inconclusive, FLuc modulator 23.9µM
NNC(=O)c1cc2c(s1)CCCCCC2	FLuc modulator inconclusive
Cn1c(C(=O)NC2CCCCC2)cc2sccc21	ELG1 repair inh inconclusive, Rab9 promoter act 4µM, ELG1 genotoxic inconclusive, FLuc modulator 17µM, NPC1 prom act inconclusive (no result: SMN2 splice enh)
CCCCCCCCCCCCC1CO1 (centres undefined)	none (no result: ELG1 repair inh, Rab9 promoter act, ELG1 genotoxic, FLuc modulator, NPC1 prom act)
O=C(CCNS(=O)(=O)c1ccccc1)N1CCN(C(c2ccccc2)c2ccccc2)CC1	ELG1 repair inh 23µM (no result: SMN2 splice enh)
O=C(NCc1cccc(F)c1)C1=Cc2cc(Br)ccc2OC1	none (no result: ELG1 repair inh, Rab9 promoter act, ELG1 genotoxic, SMN2 splice enh, NPC1 prom act)
Cc1cccc(N2CCN(C(=O)C3CCN(S(=O)(=O)N4CCOCC4)CC3)CC2)c1C	ELG1 repair inh 18µM
CC(=O)c1cc2c(cc1NC(=O)c1ccco1)OCCO2	none
Cc1ccc(OC(=O)COc2ccccc2C)c(-n2nc3ccccc3n2)c1	ELG1 repair inh inconclusive, Rab9 promoter act inconclusive, ELG1 genotoxic inconclusive, SMN2 splice enh 11.2µM, FLuc modulator 4.78µM, NPC1 prom act inconclusive
